Screens as filed in PubChem.
MCL1-BIM inh – inhibitors of MCL1 binding to BIM-BH3, primary screen, biochemical, fluorescence polarization. hit rate 0.68% among 320,000. inhibition, % at 10.9 µM. GST-MCL1 / FITC-Bim-BH3 fluorescence polarization. Induced myeloid leukemia cell differentiation protein Mcl-1 (Homo sapiens), Q07820;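 active means inhibition above the mean inhibition of all tested compounds plus 3 SD, set per campaign, cut at about 40% in these data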;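 further: 0% = DMSO wells and 100% = unlabeled Bim-BH3 peptide control; higher means more loss of mP so more displacement of Bim peptide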
GLD-1 RNA inh – GLD-1/TGE RNA complex disruptors, primary screen, biochemical, fluorescence polarization; hit rate 0.44% among 320,000; inhibition, % at 5.96 µM; AID 2280, 2010; Female germline-specific tumor suppressor gld-1 (Caenorhabditis elegans), Q17339; purified GLD-1 + fluorescein TGE RNA;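 active means percent inhibition above a per-plate cutoff, the plate mean of test compounds plus 3 SD, cut at about 30% in these data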;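 further: 0% = DMSO wells with GLD-1 and probe and 100% = wells lacking GLD-1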
CR mimetic SO – reduction of superoxide in aged yeast, primary screen, HTS; AID 2690, 2010; hit rate 0.18% among 330,000; S. cerevisiae aged cells, superoxide DHE fluorescence; active compounds read low; superoxide response (% of plate mean), % at 10 µM;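 active means superoxide response under a set limit, about three screen SD below normal, cut at about 65% in these data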;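 further: yeast aged for seven days with compound at 30 °C before DHE staining; 100% = average MFI of all compound-treated wells on the plate with controls excluded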
LANA-H2B inh – blockers of LANA interaction with H2A/H2B – biochemical, FP readout, HTS, primary screen. AID 2629, 2010. hit rate 0.6% among 320,000. cell-free LANA-H2A/H2B peptide, fluorescence polarization. inhibition, % (test concentration not listed). Protein LANA1 (Human herpesvirus 8 type P (isolate GK18)), Q9QR71; in the data active means inhibition mostly above about 10%, no sharp cut-off; inactive means mostly below about 6.7%
MEX-5 binding – MEX-5 zinc finger RNA-binding disruptors – biochemical, C. elegans, fluorescence polarization, MLPCN library, primary screen | Zinc finger protein mex-5 (Caenorhabditis elegans), Q9XUB2 | MEX-5/FITC-TCR2 RNA binding; active compounds read low | activity score (negative = inhibition of binding), % at 10 µM | hit rate 0.38% among 300,000 | AID 1832, 2009;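 active means inhibition past about -25% in most replicates, and total fluorescence under double the plate's negative control median, limit read from the data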;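 further: 0% = DMSO and -100% = 5 µM competing unlabeled TCR2 RNA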
Target sequence (Q9XUB2 whole entry, looked up): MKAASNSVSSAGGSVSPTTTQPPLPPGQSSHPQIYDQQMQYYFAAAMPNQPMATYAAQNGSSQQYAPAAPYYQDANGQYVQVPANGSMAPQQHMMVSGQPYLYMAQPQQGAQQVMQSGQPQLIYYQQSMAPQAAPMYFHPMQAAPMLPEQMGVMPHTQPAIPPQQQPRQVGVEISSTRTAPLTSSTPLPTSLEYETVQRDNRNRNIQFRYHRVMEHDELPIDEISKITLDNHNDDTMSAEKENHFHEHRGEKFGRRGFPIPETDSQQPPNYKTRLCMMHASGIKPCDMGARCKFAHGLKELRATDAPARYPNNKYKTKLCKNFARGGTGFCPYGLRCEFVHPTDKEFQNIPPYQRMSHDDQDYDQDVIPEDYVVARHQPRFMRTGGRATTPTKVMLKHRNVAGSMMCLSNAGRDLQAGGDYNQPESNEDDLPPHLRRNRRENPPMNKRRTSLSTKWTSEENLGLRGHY
Bcl-xL primary – inhibitors of human Bcl-xL, primary screen, biochemical, fluorescence polarization, HTS; GST-Bcl-xL / FITC-Bim BH3 peptide fluorescence polarization; inhibition, % at 10.9 µM; hit rate 0.7% among 320,000; AID 2129, 2009;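 active means inhibition above the mean of all tested compounds plus 3 SD, cutoff set per campaign, cut at about 30% in these data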;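 further: 0% = DMSO wells and 100% = unlabeled Bim-BH3 peptide competitor; inhibitors lower millipolarization by displacing the labeled peptide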
Target sequence (Q07817 whole entry, looked up): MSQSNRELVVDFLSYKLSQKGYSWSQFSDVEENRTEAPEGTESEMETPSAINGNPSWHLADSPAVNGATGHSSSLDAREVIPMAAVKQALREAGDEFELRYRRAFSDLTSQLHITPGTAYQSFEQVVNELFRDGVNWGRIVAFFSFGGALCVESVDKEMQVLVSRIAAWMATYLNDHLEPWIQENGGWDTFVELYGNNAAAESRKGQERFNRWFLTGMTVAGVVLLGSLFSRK
* = called active by the depositor; ? = inconclusive; nt = no result given; + = active, no number. Rows were chosen to be rich in hits. Some 1.9% of all compounds tested hit in one or more screens of this group.

SMILES	MCL1-BIM inh	GLD-1 RNA inh	CR mimetic SO	LANA-H2B inh	MEX-5 binding	Bcl-xL primary
CC(=O)Nc1ccc(SCCN2CC[C@@H](C(C)(C)C)CCC2=O)cc1	9.1	-9.4	85.6	2.3	nt	6.6
CN(C)CCOCCOc1ccc(Cl)cc1Br	-2.5	-5.2	116.3	12.0*	0.9	3.4
CCOC(=O)NC(=O)/C(C#N)=C\Nc1sccc1C(=O)OC	+	+	100.4	-7.0	-7.9	+
O=C(NC1CCCCCCC1)C1CCN(c2nc3ccccc3o2)CC1	-4.2	3.9	84.1	0.9	0.8	0.9
COCCN(CCOC)Cc1c(O)ccc2c1O/C(=C\c1ccc(C)o1)C2=O	24.5	-3.9	116.7	1.6	?	34.4*
CC(=O)O[C@@H]1[C@@H](OC(C)=O)[C@H](n2ccc3cc([N+](=O)[O-])ccc32)OC[C@@H]1OC(C)=O	-1.4	5.9	111.2	-3.2	1.3	2.2
CCS(=O)(=O)N1Cc2ccccc2CC1C(=O)N(C)CC(=O)Nc1ccc(F)c(F)c1F (stereo unspecified)	-0.8	8.1	107.8	31.5*	1.7	2.2
Cn1cccc1CC(=O)N/N=C/c1cccc2ccccc12	37.3	36.1*	112.7	-1.0	1.3	46.2*
O=C(Cc1ccc(S(=O)(=O)N2CCOCC2)s1)Nc1ccc2c(c1)CCC2	1.1	-3.9	114.0	-0.4	1.5	3.2
O=C(c1ccc([N+](=O)[O-])cc1)n1nc(-c2ccccc2)nc1NCc1ccccc1	6.3	5.0	97.2	-0.4	2.0	-0.4
Cc1ccc(S(=O)(=O)N2CCCCC2)cc1C(=O)N1CCCCCC1	0.7	6.8	96.1	9.3	nt	0.9
Cc1nn(C)c(C)c1C1C(C#N)=C(N)OC2=C1C(=O)CCC2 (stereo unspecified)	-3.3	-3.3	94.2	nt	-0.5	1.6
N#C/C(=C/c1ccc(-c2cc(C(=O)O)cc(C(=O)O)c2)o1)c1nc2ccccc2s1	-32.7	-49.9	108.9	-11.5	16.0	-17.8
CC1CCN(S(=O)(=O)c2ccc(NC(=O)Cc3ccc(S(=O)(=O)N4CCOCC4)s3)cc2)CC1	-13.8	2.8	83.1	+	-1.3	-5.9
CCOCCCNC1=C(Cl)C(=O)c2ccccc2C1=O	33.4	-1.2	153.1	-6.9	-3.6	34.0*
COc1ccc(CCNC(=O)c2ccccc2OCc2c(C)noc2C)cc1	3.9	-1.7	84.0	-7.7	nt	5.6
O=C(O)c1cccc(O)c1O	9.4	2.1	101.2	0.1	-4.2	3.4
CCOC(=O)c1cnc2cc(C)nn2c1C	17.4	-0.7	97.7	3.9	5.2	10.5
O=C(Cc1cccs1)Nc1cc(S(=O)(=O)N2CCCCC2)ccc1Cl	-7.5	2.9	84.0	81.6*	nt	-7.4
CCCOc1c(Br)cc(C(=O)OCC(=O)NC(=O)c2cccn2C)cc1OC	-6.3	-0.3	95.2	+	nt	-0.7
CC(=O)OCC(=O)[C@@]12OC(C)(C)O[C@@H]1C[C@H]1[C@@H]3C[C@H](F)C4=CC(=O)C=C[C@]4(C)[C@@]3(F)[C@@H](O)C[C@@]12C	6.9	1.7	112.1	10.7	0.6	1.9
CCOC(=O)C(C)C(C)=O (stereo unspecified)	4.3	-1.3	124.9	14.7*	nt	5.7
COc1ccc(NC(=O)Nc2cccc3c2O[C@H](CN(C)C(=O)Nc2ccc(OC)cc2)[C@@H](C)CN([C@H](C)CO)C3=O)cc1	nt	2.6	92.6	-0.4	nt	nt
CC1Cc2ccccc2N1C(=O)CN(C)CC(=O)Nc1ccc(F)cc1 (stereo unspecified)	-13.6	-1.1	98.7	1.6	nt	-10.0
C=CCNC(=S)NNC(=O)c1ccc(OCC(C)C)cc1	-0.1	0.8	110.7	19.2*	1.0	-0.7
SMILES	MCL1-BIM inh	GLD-1 RNA inh	CR mimetic SO	LANA-H2B inh	MEX-5 binding	Bcl-xL primary
Cc1cc(Br)ccc1NC(=O)CN(C)C(=O)C1CSC2(C)CCC(=O)N12 (stereo unspecified)	9.9	2.8	103.5	6.3	nt	5.3
COc1cccc(OCCn2cc(C=O)c3ccccc32)c1	-9.1	8.9	73.4	1.8	-27.1*	-1.8
CN(C)c1ccc(/C=C(\C#N)C(=O)NCc2ccco2)cc1	-9.1	-46.0	100.0	nt	-41.6*	-9.8
Cc1ccc(/C(O)=C/c2nc3cc(C)ccc3oc2=O)cc1	-16.9	-0.7	92.6	26.2*	-120.2*	-7.0
COc1ccc(CNC(=O)C(C)OC(=O)c2cccc(N(C)C)c2)cc1 (stereo unspecified)	nt	3.4	91.7	0.6	nt	nt
N#Cc1c(C#N)c(O)c2ccccc2c1O	44.4*	16.2	145.3	3.1	-22.6	44.8*
COc1ccc(S(N)(=O)=O)cc1C(=O)NNC(=O)C1COc2ccccc2O1 (stereo unspecified)	nt	-1.3	129.3	2.8	nt	nt
COc1cc(NS(=O)(=O)c2ccc(NC(=O)c3cccnc3)cc2)ncn1	7.6	2.1	85.7	0.9	2.0	8.7
CCOC(=O)C1CCCN(C(=O)c2cc(CN3C(=O)c4ccccc4C3=O)ccc2OC)C1 (stereo unspecified)	6.0	6.0	91.0	27.8*	4.5	4.7
CCc1nnc(NC(=O)c2ccc(S(=O)(=O)N(CCOC)CCOC)cc2)o1	4.0	6.2	98.3	-0.8	-0.6	-1.1
CSc1ncc(Cl)c(C(=O)Nc2ccc(NC(C)=O)cc2)n1	0.2	-3.1	94.4	2.3	-12.1	-0.4
O=C(NCc1cccnc1)C(=O)NCC1OCCCN1S(=O)(=O)c1ccccc1 (stereo unspecified)	3.2	-4.5	103.0	0.5	2.4	1.9
O=S(=O)(NCc1ccccc1)c1ccccc1NCCc1ccccc1	nt	nt	51.7*	nt	nt	nt
COc1ccc(N2CCN(C(=O)c3ccc4ccccc4n3)CC2)cc1	15.8	3.8	106.5	16.1*	1.1	7.1
CCn1nc(NC(=O)CC(C)C)c2cc3cccc(C)c3nc21	1.2	7.5	96.8	0.3	-0.2	136.8*
O=C(/C=C/c1ccc(O)c(O)c1)c1ccccc1O	-5.8	1.4	105.7	4.2	-38.0*	-3.0
O=C(Nc1ccccc1-c1ccccc1)c1ccccc1	-1.4	3.8	100.2	-2.8	0.5	-2.6
CCOc1cc(N2CCOCC2)c(OCC)cc1NC(=O)CSc1ncccc1C(=O)O	nt	6.5	123.7	5.9	nt	nt
